This is part of a sample that, as a whole, favours compounds with a hit. Of some 79,000 tested, about 15% had one in any assay. A number with no mark means an inactive call. Activity calls are given as the source filed them. No stated cut-off is given here; in the data, active means growth inhibition above about 70%; inactive means the rest. *1 amine or outer side, *2 acyl side, *3 side chain or, on linkers, in order; H or OH if unused. Where a SMILES comes first, the peptide text is derived from it. Bridges are numbered along the chain shown (N, C = ends). [ ]: non-standard residue; d: D form. The star is where a group is joined. Fmoc = O=C(OCC1c2ccccc2-c2ccccc21)*; X9 = O=C(C(CCCCNO[*:3])N[*:1])[*:2]
Legend:
[1] = NCI Yeast Anticancer Drug Screen. Data for the rad50 strain (AID 155);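 further: 0% = growth of vehicle-only cultures of the same strain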; conditions: S. cerevisiae rad50 strain growth inhibition; at 50.0 µM; active compounds read high
Procedure, shortened: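 Growth of the mutant yeast was measured after compound exposure and referenced to vehicle-treated cultures.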

[2] = NCI Yeast Anticancer Drug Screen. Data for the mec2-1 strain (AID 157); conditions: S. cerevisiae mec2-1 strain, at 50.0 µM, active compounds read high
Procedure, shortened: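 Compounds were applied to mec2-1 yeast cells. Their growth was then compared with that of vehicle-treated cultures to give growth inhibition.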

[3] = NCI Yeast Anticancer Drug Screen. Data for the sgs1 mgt1 strain (AID 161);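 further: 0% = growth of cultures given vehicle only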; conditions: S. cerevisiae sgs1 mgt1 strain, at 50.0 µM, active compounds read high
Procedure, shortened: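 Compounds are added to genetically altered yeast, and growth is compared with cultures given vehicle alone to give percent inhibition.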

[4] = NCI Yeast Anticancer Drug Screen. Data for the cln2 rad14 strain (AID 165);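 further: 0% = growth equal to vehicle treated cultures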; conditions: S. cerevisiae cln2 rad14 strain, at 50.0 µM, active compounds read high
Procedure, shortened: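 Strain: cln2 rad14 yeast, altered in cell cycle control and DNA damage repair. Read-out: growth inhibition vs vehicle.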

[5] = NCI Yeast Anticancer Drug Screen. Data for the bub3 strain (AID 167); conditions: S. cerevisiae bub3 mutant strain, at 50.0 µM, active compounds read high
Procedure, shortened: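 Whole-cell yeast assay. The mutant strain was incubated with compounds, and growth inhibition was determined by comparison with vehicle-treated cells.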

[6] = NCI Yeast Anticancer Drug Screen. Data for the mlh1 rad18 strain (AID 175); conditions: S. cerevisiae mlh1 rad18 strain growth inhibition; at 50.0 µM; active compounds read high
Procedure, shortened: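 A repair-deficient yeast strain is exposed to test compound, and growth is scored relative to vehicle-treated controls.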

Row | SMILES | growth inhibition [1] | growth inhibition [2] | growth inhibition [3] | growth inhibition [4] | growth inhibition [5] | growth inhibition [6]
1 | COc1cc(N)ccc1C(=O)NC(CCC(=O)O)C(=O)O (stereo unspecified) | -14.5% | -11.2% | 24.9% | -33.7% | 17.9% | -19.7%
2 | Cc1c(-c2nc3ccccc3[nH]2)c(=O)n(-c2ccccc2)n1C | -70.2% | -38.1% | -24.1% | 7.25% | -10.4% | -38.9%
3 | COC(=O)C1(CCSc2ccccc2)CCCC1=O (stereo unspecified) | 29.3% | -33% | 14.8% | 5.05% | 27% | 6.65%
4 | Oc1ccc2ccccc2c1/C=N\Sc1ccc(Br)cc1 | 35.1% | 37.5% | 64.2% | 28.5% | 32.2% | 49.5%
5 | CCOc1ccc2ccc3ccccc3c2c1NC(C)=O | 10.4% | 2.3% | 12.2% | 32% | 3.6% | 6.25%
6 | CCC(CC)C(=O)O | -11.2% | -3.5% | -34.4% | -22.5% | 7.85% | -34.8%
7 | NC(=O)CNC(=O)C1CCCN1C(=O)C1CCCCNOC(=O)CCC(NC(=O)OCC2c3ccccc3-c3ccccc32)C(=O)NC(Cc2c[nH]c3ccccc23)C(=O)N1 (stereo unspecified) (Fmoc-EW[X9]PG-NH2; ester 1-3; configuration not given here) | -16.5% | -14.7% | -22.2% | 18.4% | 4.1% | -6.35%
8 | COc1ccc(C(=O)NNC(=O)c2ccccc2)cc1 | 11.9% | -42.5% | -14.8% | 10.1% | -1.1% | -14.2%
9 | COc1cccc2c1C(=O)c1c(O)c3c(c(O)c1C2=O)C[C@@](O)(C(C)=O)CC3S(=O)(=O)O (stereo partly specified) | -14% | -7.45% | -24.4% | -8.85% | -14.9% | 9.7%
10 | S=C1SC(=Nc2ccccc2)C(=Nc2ccccc2)N1c1ccccc1 | -21.1% | -15.9% | 6.7% | -37.1% | -19.5% | -20.6%
11 | CC1=C(CCC(C)CO)OC2CC3C4CC=C5CC(O)CCC5(C)C4CCC3(C)C12 (stereo unspecified) | 19.1% | -0.65% | 43.4% | 9.95% | 6.3% | 0.85%
12 | CCOc1cccc(N(CC)CC)c1 | 33.9% | 2.05% | -20% | -64.5% | -14.2% | 13.4%
13 | CCCCCCC1CCC(O)CC1 (stereo unspecified) | 22.6% | 2.95% | -8.05% | -0.15% | 12.3% | 41.1%
14 | CC(C)SC(CC(O)C(O)COC(=O)c1ccccc1)SC(C)C (stereo unspecified) | -8.05% | -0.15% | 6.15% | -8.35% | -4.7% | 17.8%
15 | C1COC(C2=NCCO2)=N1 | -12.5% | 2.6% | -14.1% | -42% | 6.1% | -0.4%
16 | OC1C(O)C2CC1C1C2C2(Cl)CC1(Cl)C(Cl)=C2Cl (stereo unspecified) | 7.6% | -1.55% | 1.5% | -1.35% | -6.1% | 14.3%
17 | CC1CCC(C(C)(C)NO)C(=O)C1 (stereo unspecified) | -2.8% | 0% | -4.8% | -8.1% | -2.1% | 0.7%
18 | CN(c1ncc(Cc2cnc(N(C)C3CCN(Cc4ccccc4)CC3)nc2)cn1)C1CCN(Cc2ccccc2)CC1 | -0.75% | -5.95% | -12.8% | -7.95% | -2.95% | -21.8%
19 | O=C1C=C(Nc2ccc(Br)cc2)c2ccccc2C1=O | 36.3% | -1.95% | 11.6% | 7.75% | -1.45% | -2.05%
20 | Cc1nc2ccccc2c(=O)n1NC(=S)Nc1ccccc1 | -40.9% | -57.1% | -41.5% | 7.85% | -32.4% | -59.5%
21 | CN(C(=O)CCC1OCCO1)c1cc([N+](=O)[O-])ccc1OCc1ccccc1 | 22.1% | -1.05% | 1.5% | 9.8% | 2% | 15.2%

Row | SMILES | growth inhibition [1] | growth inhibition [2] | growth inhibition [3] | growth inhibition [4] | growth inhibition [5] | growth inhibition [6]
22 | COc1ccc2nc(NC(=O)C(=O)C(C#N)c3ccc(Cl)c(Cl)c3)sc2c1 (stereo unspecified) | 36.2% | 5.4% | 19.1% | 33.9% | -2.2% | 36.4%
23 | Cc1sc2c(c1C)/C(=N\O)c1cccn1-2 | -0.05% | -3.4% | 34% | 26% | 14.4% | -11.6%
24 | c1ncncn1 | 7.5% | 5.95% | 10.1% | 3.05% | 5.25% | -7.85%
25 | C[Si](C)(C)c1ccc(CC2(Cc3ccc([Si](C)(C)C)cc3)CCNC2)cc1 | -32.9% | -39% | -19.9% | 3.75% | -10.2% | -25.9%
26 | CC12CCC3c4ccc(OC(=O)c5ccccc5)cc4CCC3C1CC(O)C2 (stereo unspecified) | -5.5% | 38.1% | 50.2% | 42.7% | 69.6% | 11.9%
27 | O=C1C(Br)=CC(Br)=C/C1=N/Br | 70.6% (active) | 61.5% | 85.2% (active) | 61.1% | 70% (active) | 78.5% (active)
28 | CN(C)CC1CN(C)CC(CN(C)C)C1(O)C(C(=O)N(C)C)c1ccccc1 (stereo unspecified) | 75.2% (active) | 50% | 65.2% | 36.4% | 49.7% | 62.2%
29 | O1[SiH]2[SiH]3O[SiH]3[SiH]3O[SiH]3[SiH]12 (stereo unspecified) | -16.8% | -11.7% | -8.2% | -16.6% | -4.35% | -26.6%
30 | CC(C)(N)C(=O)N[C@@H]1C(=O)N2[C@@H]1SC(C)(C)[C@@H]2C(=O)O | 8.4% | 3.55% | -19.2% | -0.95% | 5.9% | 4%
31 | CC(C)CC(NC(=O)OC(C)(C)C)C(=O)O (stereo unspecified) | -44.6% | -51.7% | -9.6% | 14.6% | -29.2% | -16.9%
32 | O=c1[nH]c(-c2cccnc2)nnc1-c1ccc(Cl)cc1 | 17.1% | 2.4% | 10.4% | 28.4% | 27.9% | 4.2%
33 | CCOC(=O)c1ccnc2ccccc12 | -5.05% | -3.75% | 1.1% | -4.85% | 5.65% | 3.7%
34 | CNc1nc(C(F)(F)F)nc(Cl)c1N | 10% | 2.5% | 13.4% | -7.95% | 15.3% | 7.4%
35 | Cc1ccccc1NC(=O)NC(Oc1ccccc1)(C(F)(F)F)C(F)(F)F | -6.95% | -21.8% | -50.9% | 15.6% | -32.8% | -29.1%
36 | COc1ccc(C)cc1NC(=S)NC(=O)c1ccc(Cl)cc1Cl | 1.7% | 13.7% | 8.15% | -12.6% | 4.7% | 0.75%
37 | O=c1[nH]c(Nc2ccc(Cl)c(C(F)(F)F)c2)nc2nc[nH]c12 | 17.7% | 7.55% | -9.5% | 9.9% | 8.45% | 23.1%
38 | COc1ccc(C2COc3cc4c(cc3C2)OCO4)cc1 (stereo unspecified) | -22.4% | -26.1% | -20.6% | -2.3% | 20.1% | 4.9%
39 | CCCOc1cc(C)c(C(=O)OC(C)CN2CCCC2)c(C)c1 (stereo unspecified) | 3.5% | -22.4% | 15.8% | -43.7% | -2.1% | -20.4%
40 | COC(=O)C(CS)NC(=O)CNC(=O)CNC(=O)C(CCCCNC(=O)OCc1ccccc1)NC(=O)CNC(=O)C(CSC(c1ccccc1)(c1ccccc1)c1ccccc1)NC(=O)OCc1ccccc1 (stereo unspecified) | -16.2% | 2.75% | -10.7% | -17.2% | -25.2% | 0.2%
41 | COC(=O)C(=O)[C@@H](O)[C@H](O)[C@@H](O)CO | 29.8% | 23.7% | 25% | 13.1% | 25.7% | 23.6%
